# This is a sample that favours compounds with a hit; in the whole collection about 13% have one here.
# USP8 inh – blocks human USP8 ubiquitin-rhodamine cleavage | inhibition, % at 20 µM | P40818 | actives 4.2% (n = 47,000) | purified USP8, Ub-rhodamine cleavage fluorescence, 30 min
# USP30 inh – inhibitors of human USP30 deubiquitinase; inhibition, % at 25 µM; purified USP30, Ub-rhodamine cleavage fluorescence; actives 5.3% (n = 47,000); AID 1645860; Q70CQ3
# USP17 inh – blocks human USP17 ubiquitin-rhodamine cleavage; A8MUK1; purified USP17, Ub-rhodamine cleavage fluorescence, 3 h; inhibition, % at 50 µM; actives 6.5% (n = 47,000); AID 1645855
# USP28 block – human USP28 deubiquitinase inhibition | AID 1645857 | Q96RU2 | actives 3% (n = 47,000) | purified USP28, Ub-rhodamine cleavage fluorescence, 30 min | inhibition, % at 25 µM
# Numbers without * were called inactive; i = inactive; . = not tested or not shown. Rule as the data show it: active = inhibition above about 30%; inactive = the rest.
SMILES,USP8 inh,USP30 inh,USP17 inh,USP28 block
CCN(CC)S(=O)(=O)c1cccc(NC(=O)c2ccc(OC(F)(F)F)cc2)c1,17.5,17.7,13.4,30.2*
CN1CC[C@@]2(C(=O)Nc3ccccc3)CCN(C(=O)c3ccccc3)CC[C@@H]12,-115.6,10.4,-22.5,10.2
Cc1nnc(-c2ccc3ccn(CC(=O)N4CCCc5ccccc54)c3c2)o1,91.5*,.,85.9*,.
Cc1ccc(NC(=O)c2ccc3nn(CC(=O)Nc4ccc(F)cc4F)c(=O)n3c2)cc1,57.1*,9.6,68.2*,-24.8
O=C(Cn1c(=O)n(CCCC(=O)NC2CCN(Cc3ccccc3)CC2)c(=O)c2ccccc21)NCCC1=CCCCC1,6.7,0.1,4.1,0.3
COc1ccccc1CNC(=O)c1ccccc1OCc1ccccc1Cl,13.2,32.2*,23.7,28.8
O=C(N[C@@H]1C[C@H]2Oc3ccccc3N[C@H]2[C@@H]1O)c1ccccc1F,-11.3,7.3,4.1,-10.3
Cc1cc(C)n2nc(CN(C(=O)COc3ccccc3)c3ccccc3)nc2n1,-7.0,.,-9.3,.
O=S(=O)(NC1CC1)c1ccc(S(=O)(=O)N2CCCC3(CCCCC3)C2)cc1,15.8,40.8*,.,4.1
O=C(Cn1cnc2ccccc21)N1CCc2ccccc21,0.9,-7.6,33.8*,5.0
COC(=O)[C@H]1[C@@H](O)[C@@]2(O)c3c(OC)cc(O[C@@H]4O[C@@H]([C@@H](O)CO)CO[C@H]4OC)cc3O[C@@]2(c2ccc(OC)cc2)[C@@H]1c1ccccc1,2.4,1.6,0.1,-1.6
CC(Nc1ccccc1Oc1ccccc1)C(=O)N1CC(=O)Nc2ccccc21 (stereo unspecified),8.6,3.1,6.1,36.9*
CSc1ccc(CNC(=O)Cc2c(C)n[nH]c2C)cc1,17.3,34.2*,15.4,8.0
O=C(Nc1ccc(Cl)cc1)Nc1cccn2ncnc12,9.5,51.7*,15.7,38.9*
COc1ccc(C(=O)Nc2ccc(-n3cnnn3)c(C)c2)cc1OC,12.0,5.6,10.6,0.0
COc1ccc(C(=O)Nc2ccc3nc(C)c(C)nc3c2)cc1,-7.5,-9.8,-4.9,21.4
Cc1ccc(N=C2C(=O)N(Cc3ccccc3)c3ccccc32)cc1S(=O)(=O)N1CCOCC1,4.6,-1.9,-1.1,3.5
Cc1nc2c(c3c1[nH]c1ccccc13)C(=O)CC(C)(C)C2,-32.0,-128.0,-57.2,-65.2
COc1ccc(C)cc1N(C)C(=O)c1noc2c1CCc1sccc1-2,9.9,30.4*,20.9,22.4
CCN(C(=O)c1cccc(Cn2ccnc2C)c1)[C@H]1C[C@@H](c2ccccc2)OC2(CCNCC2)C1,-10.2,10.6,0.9,2.7
COc1ccc(-c2csc3ncn(CC(C)=O)c(=O)c23)cc1,-17.0,-21.5,-34.5,5.1
O=C(NCc1ccccc1F)c1ccc(CS(=O)c2ccccc2Cl)o1 (stereo unspecified),0.1,-2.0,-3.1,-4.8
O=C(Nc1nnc(-c2ccc(F)cc2)s1)c1c(F)cccc1F,-9.8,25.7,41.1*,10.8
CCOC(=O)C1=C(CS(=O)(=O)c2ccccc2)NC(=O)NC1c1ccccc1C (stereo unspecified),8.7,6.0,0.6,9.7
Cc1ccccc1CNC(=O)CCc1ccc2nc(NC(=O)C(C)C)sc2c1,-6.5,7.9,21.3,-3.5
SMILES,USP8 inh,USP30 inh,USP17 inh,USP28 block
CCc1ccc(N2CC(C(=O)OCc3cc(=O)oc4c(C)c(C)ccc34)CC2=O)cc1 (stereo unspecified),5.2,45.0*,30.9*,4.2
O=C1CC(C(=O)Nc2ccccc2F)N=C(N2CCN(c3ccccc3)CC2)N1 (stereo unspecified),6.6,10.4,1.2,-2.7
CC(C)CCN1[C@H]2CCN(C)CC[C@@H]2Oc2ccccc2S1(=O)=O,-1.4,-162.9,-19.3,-11.5
Cc1ccc(NC(=O)Cc2nnc3c(-c4nc(C5CC5)no4)cccn23)c(C)c1,64.6*,3.8,5.1,-7.8
Cc1ccc2oc(-c3cc(NC(=O)c4cccc(-n5cnnc5)n4)ccc3O)nc2c1,-0.8,.,26.0,.
CCc1noc(-c2ccc(OCC(=O)Nc3ccc(C)cc3C)cc2)n1,0.8,15.0,51.2*,4.8
CC(=O)c1ccc(NC(=O)CN(CC(=O)Nc2ccc(C(C)=O)cc2)S(=O)(=O)c2ccc(C)cc2C)cc1,-2.7,-38.8,31.5*,-2.9
COc1ccccc1NC(=O)CSc1ncc(S(=O)(=O)c2ccc(C(C)C)cc2)c(N)n1,-1.1,-12.0,-10.2,18.2
CC(=O)N1CCc2cc(S(=O)(=O)NCC(=O)NCc3ccc(Cl)cc3)ccc21,13.8,11.2,.,14.4
Cc1ccc(C)c(NS(=O)(=O)c2c[nH]c3ncccc23)c1,-2.1,8.6,26.4,-3.5
COc1ccc(NS(=O)(=O)c2cc(NC(=O)C3CC3)ccc2N2CCCCC2)cc1,-5.3,5.7,-2.8,2.1
Cc1cccc(C(=O)OCC(=O)Nc2ccc3[nH]c(=O)[nH]c3c2)c1C,-61.8,51.9*,40.2*,39.8*
CC(=O)NCC(=O)N1CCCC(c2cc(-c3ccccc3)n[nH]2)C1 (stereo unspecified),-0.2,0.0,-1.6,-10.7
COc1ccc(NC(=O)CN2C(=O)c3ccccc3Sc3ccc(C(=O)N4CCCC4)cc32)c(OC)c1,8.1,48.6*,54.6*,29.1
O=C(/C=C/c1ccc(F)cc1)Nc1ccc2c(c1)OCCO2,5.8,19.8,7.0,86.2*
CCOc1ccccc1C(=O)Nc1ccc(-c2nccs2)cc1,-20.5,31.3*,13.4,5.2
O=C(Nc1cc2c3c(c1)CC(=O)N3CCC2)c1ccc([N+](=O)[O-])cc1,-1.0,7.6,17.0,7.3
O=C(COc1ccc2c(c1)CCC2)Nc1ccc2c(c1)CCC2,6.6,16.9,59.1*,13.2
Cc1nnc(SC(C)C(=O)Nc2ccc3[nH]c(=O)[nH]c3c2)n1Cc1ccccc1 (stereo unspecified),-11.4,-27.0,-5.7,4.1
CCc1ccccc1NC(=O)Cn1c(SCc2ccc(F)cc2)nc2cccnc21,69.7*,57.0*,86.3*,42.8*
C1CNCC(CCc2nc(N3CCCC3)nc3c2CNCC3)C1 (stereo unspecified),-46.5,25.1,-8.4,31.0*
O=C(COc1ccc2ccccc2c1)Nc1ccc2c(c1)CCC2,-98.7,13.3,16.1,11.5
O=C1Nc2ccc(S(=O)(=O)NCCCCCCNS(=O)(=O)c3ccc4c5c(cccc35)C(=O)N4)c3cccc1c23,-20.2,-293.1,16.9,37.9*
Cc1cc(C)c(NC(=O)COC(=O)CCCc2c[nH]c3ccccc23)c(C)c1,-197.6,-16.9,-21.0,1.5
CCn1c(SCC(=O)c2c(C)[nH]c3ccccc23)nnc1-c1ccc2c(c1)OCCO2,-9.1,53.1*,66.9*,41.0*
SMILES,USP8 inh,USP30 inh,USP17 inh,USP28 block
Cc1ccc(NC(=O)Cn2c(C)cc(-c3nc(C4CC4)no3)c2C)c(F)c1,-21.2,-123.9,-28.5,-17.4
O=C(Nc1cnc(N2CCOCC2)nc1)c1ccc(Cl)cc1,19.4,-2.1,14.4,25.4
O=S(=O)(Nc1nc2ccccc2nc1NCc1ccc2c(c1)OCO2)c1ccc(F)cc1,-10.3,-135.3,-25.0,-40.5
O=C(Nc1ncc2c(n1)-c1ccccc1CC2)C1CC1,1.4,8.3,55.7*,-14.6
O=C(CCn1c(=S)oc2ccccc21)Nc1ccc(O)c(-c2nc3ccccc3o2)c1,33.3*,-47.3,-5.5,-15.5
COc1ccc(OC)c(-n2c(SCC(=O)N3CCc4ccccc43)nnc2-c2cccc(S(=O)(=O)N(C)C)c2)c1,10.9,48.7*,48.0*,43.3*
